Test results published in PubChem BioAssay AID504832 (National Center for Advancing Translational Sciences (NCATS), 2011).
Values joined by “and” are separate entries in the source; they are usually repeats but may differ in a detail not shown here. Equal values may be shown once. About 18,000 (5.8%) of roughly 310,000 compounds were called active. Another 22% or so got no clear call; they are omitted. The call rests on the fitted dose curve; in most records, active means well fitted inhibition curve with a large enough effect; inconclusive means small, poorly fitted or top-dose-only effect, or another doubt; inactive means no such curve, though single readings can be large or run the other way. Many of the other results were omitted from the sample, so actives are more common in it than they were. The source holds several records for some structures; these can differ, active in one and inactive in another.

Test: Primary qHTS for delayed death inhibitors of the malarial parasite plastid, 48 hour incubation
Settings: P. falciparum luciferase growth in erythrocytes; series mostly up to 28.7 µM; activity change, negative = inhibition: at the top concentration
From the text: The goal of this screen is to discover new antimalarial compounds that act by inhibiting the development of the apicoplast in the malarial parasite Plasmodium falciparum. The biochemical processes that make this organelle essential for erythrocytic stage parasites are not well understood. However, antibiotics such as azithromycin and tetracycline, which target the apicoplast translational machinery, have a potent antimalarial effect.
We have developed a cell-based assay that measures parasite growth based on the expression of an integrated copy of a firefly luciferase reporter. To detect small molecules that cause this "delayed death" phenotype, erythrocytes infected with the luciferase-expressing parasites were incubated with compounds for either one or two generations, corresponding to 48 and 96 hours, respectively. Compounds that inhibit parasite growth in the second generation, but not the first, should be enriched in antimalarials that target the apicoplast. Growth inhibition is detected by a decrease in luciferase activity.
Assay Provider: David Fidock and Eric Ekland, Columbia University
Keywords: NIH Roadmap, MLPCN, MLI, MLSMR, qHTS, NCGC, qHTS, malaria, luciferase, viability
Four microliters of culture medium (RPMI 1640 with 0.5% w/v Albumax (GIBCO), 24 mM sodium bicarbonate and 10 ug/mL gentamycin) were dispensed by a Multi-drop Combi into white solid 1536-well plates (Grenier) and 23 nL compound was added by a pin tool. Four microliters of infected erythrocytes (2% hematocrit, 0.1% parasitemia final concentration) in culture medium were dispensed and the plates incubated for 48 hours at 37 C in 5% CO2. Two microliters of luciferase detection reagent was added and luminescence was detected by a ViewLux (PerkinElmer) reader.
On the % scale 0 is the no-effect control and ±100 the full control effect; potency means the concentration at half of the fitted maximal effect.

SMILES	activity change, negative = inhibition	Potency
COc1ccc(C(=O)Nc2ccc(S(=O)(=O)NC(C)C)cc2)cc1	-6.62% (inactive)	–
COc1ccc(NC(=O)CCS(=O)(=O)c2cc3c(cc2Cl)NC(=O)CO3)cc1OC	21.5% (inactive)	–
O=C(COc1ccc(Cl)cc1)Nc1ccc2c(c1)OCO2	20.7% (inactive)	–
O=c1ccc2cc(S(=O)(=O)NCCCc3ccccc3)ccc2[nH]1	-2.29% (inactive)	–
O=C(CSc1ccc(-c2ccccn2)nn1)Nc1ccccc1	-22.1% (inactive)	–
Clc1ccc(C(Cn2ccnc2)OCc2ccsc2Cl)c(Cl)c1 (centres undefined)	–	4.26 µM (active)
O=[N+]([O-])c1cc([N+](=O)[O-])c2cccnc2c1O	-13.4% (inactive)	–
CN(C(=O)CN(CCO)CC(=O)N(C)C(C)(C)Cc1ccccc1)C(C)(C)Cc1ccccc1	–	inactive and 9.28 µM (active)
COc1ccc(CNC(=O)Cc2ccc(-c3ccccc3)cc2)cc1OC	-7.62% (inactive)	–
COc1cc(/C=N/NC(=O)CNC(=O)c2ccncc2)ccc1OC(C)=O	28.7% (inactive)	–
O=C(NNC(=O)c1ccco1)Nc1ccccc1	21.8% (inactive)	–
CNC(=O)c1ccsc1NC(=O)c1ccc(S(=O)(=O)N2CCOCC2)cc1	-5.56% (inactive)	–
CC(=O)N1CCc2c(sc(NC(=O)CCS(=O)(=O)c3ccccc3)c2C#N)C1	2.73% (inactive)	–
CN(C)C(=O)Oc1ccc2c(c1)O/C(=C\c1ccccc1)C2=O	101% (inactive)	–
O=c1c2cc([N+](=O)[O-])ccc2nc2n1CCC2	-0.017% (inactive)	–
COc1cc(OC)c(NS(=O)(=O)c2cn(C)cn2)cc1Cl	20.2% (inactive)	–
Cc1cc2c(cc1C)[n+](C)cn2CC(O)COCC1CC=CCC1 (centres undefined)	–	2.94 µM (active)
COc1ccccc1CCNC(=O)c1c(C)nn(CC(C)C)c1Cl	2.24% (inactive)	–
COc1ccc(CCNC(=O)c2nnc(CS(=O)(=O)c3ccccc3)o2)cc1OC	–	2.33 µM (active)
Nc1c(C(=O)Nc2ccc3c(c2)OCCO3)nnn1Cc1ccccc1	-3.91% (inactive)	–
COc1ccccc1NC(=O)C(C)OC(=O)c1ccc(-n2cnnn2)cc1 (centres undefined)	-2.09% (inactive)	–
CC(CNc1ccc([N+](=O)[O-])c2cccnc12)Nc1c([N+](=O)[O-])cc(C(F)(F)F)cc1[N+](=O)[O-] (centres undefined)	–	10.4 µM (active)
COc1ccc2cc(S(=O)(=O)Nc3ccccn3)ccc2c1	22.5% (inactive)	–
COCc1ccc(CN2CCC(Oc3ccc(C(=O)NCc4ccccn4)cc3)CC2)o1	-17.3% (inactive)	–
O=C(c1ccc(OC2CCN(C/C=C/c3ccc(F)cc3)CC2)cc1)N1CCCCC1	–	11.7 µM (active)

SMILES	activity change, negative = inhibition	Potency
CC(C)c1ccc2c(c1)c(SC(C)(C)C)c(CC(C)(C)C(=O)O)n2Cc1ccc(Cl)cc1	–	8.28 µM (active)
Cn1c2ccccc2c2c(C(=O)N3CCN(c4ccc(F)cc4)CC3)cn(C3CCCC3)c(=O)c21	–	10.4 µM (active)
Cc1ccc(NC(=O)CC(=O)Nc2ccc(C)cc2)cc1	3.91% (inactive)	–
CN(NS(=O)(=O)c1cccs1)c1ncc(C(F)(F)F)cc1Cl	9.75% (inactive)	–
Cc1nnc(SCC(=O)N/N=C/c2cn(-c3ccccc3)nc2-c2ccc(F)cc2)n1-c1ccccc1	-22% (inactive)	–
O=C(NNC(=O)C1CCN(c2ncccn2)CC1)c1ccccc1	6.9% (inactive)	–
CC(=O)Nc1nc(C)c(-c2csc(Nc3ccc(S(N)(=O)=O)cc3)n2)s1	5.4% (inactive)	–
O=S(=O)(O)c1nc2ccccc2n1Cc1ccc(Cl)cc1Cl	11.4% (inactive)	–
COc1ccc(Cc2nc3ccc(C(=O)NCC4CCOCC4)cc3o2)cc1OC	-17.1% (inactive)	–
COc1ccc(C)cc1NC(=O)CNCc1cccs1	3.51% (inactive)	–
O=C(CCCN1C(=O)/C(=C/c2ccco2)SC1=S)Nc1ccccc1	-2.16% (inactive)	–
O=C(Cc1ccc(-c2ccccc2)cc1)NC(c1ccccc1)c1ccccc1	–	13.1 µM (active)
CCc1ccc(/C=N/NC(=O)c2nnn(-c3nonc3N)c2CN2CCc3ccccc32)cc1	-24.2% (inactive)	–
CCCCN(C(=O)c1ccc(S(=O)(=O)N2CCOCC2)cc1)C1CCS(=O)(=O)C1 (centres undefined)	-11.1% (inactive)	–
CN1C(=O)c2ccc(C(=O)Nc3ccc(Br)cn3)cc2C1=O	0.546% (inactive)	–
O=C(Nc1ccc(CN2CCOCC2)cc1)c1cc(Cl)ccc1Cl	-23.4% (inactive)	–
COc1ccccc1C(=O)Nc1cccc(C(=O)N2CCOCC2)c1	12.5% (inactive)	–
Cc1cc(C)c2nc3nc(C)cc(C)c3c(N)c2c1	–	2.33 µM (active)
COc1cccc(CNS(=O)(=O)c2ccc3c(c2)CC(C)N3C(C)=O)c1 (centres undefined)	19.4% (inactive)	–
COc1ccc(C(=O)NCC(=O)N/N=C/c2ccc([N+](=O)[O-])o2)cc1OC	–	6.57 µM (active)
C[n+]1cc(-c2ccccc2)oc1-c1ccccc1	79.7% (inactive)	–
O=C(COc1ccc(Cl)cc1)Nc1ccc2oc(=O)ccc2c1	-2.67% (inactive)	–
CCOC(=O)c1c(NC(=S)NC)sc2c1CCCC2	–	9.28 µM (active)
O=C(O)c1cccnc1Sc1ncnc2sc3c(c12)CCC3	-7.35% (inactive)	–
